Measurements from PubChem BioAssay.
Where “and” joins values, the source holds several entries; their conditions need not be identical. Identical values can stand only once. Calls of active or inactive are those of the source. Rule as the data show it: active = parasite load remaining mostly below about 12% (no sharp cut-off); inactive = mostly above about 10%.

Experiment: liver-stage malaria parasite growth inhibition, primary screen, cell-based, HepG2, luciferase luminescence, HepG2 viability (AID 624349);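 also: 100% = mean of DMSO negative control wells on the same plate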
Settings: P. berghei liver stage in HepG2, luciferase luminescence, concentration not given here; parasite load remaining: stronger effect = lower value; viability: measured here: HepG2 viability without parasites

Question: For `NC(Cn1ccc(=O)c(O)c1)C(=O)O` (configuration not stated), which viability is on record?
Answer: Its viability is 72.6%.

Question: What about the parasite load remaining of the same compound?
Answer: The parasite load remaining was 81.8% (inactive) and 76.8% (inactive).

Question: With `N#Cc1ccc2c(c1)N(CCCN1CCC(O)CC1)c1ccccc1S2` as the compound, how does the viability read?
Answer: The viability was 87.2%.

Question: What about the parasite load remaining of the same compound?
Answer: The parasite load remaining was 134% (inactive).

Question: For `O=c1c(-c2ccc(O)cc2)coc2cc(O)ccc12`, which parasite load remaining is on record?
Answer: Its parasite load remaining is 225% (inactive).

Question: And the viability?
Answer: The viability was 94.2%.

Question: Which results are given for `CC(CCc1ccc(O)cc1)NCCc1ccc(O)c(O)c1` (configuration not stated)?
Answer: viability: 109% and 73.6% and 115%; parasite load remaining: 118% (inactive) and 72.9% (inactive) and 42.2% (inactive)

Question: Which parasite load remaining does the source give for `CCN1CCCC1CNC(=O)c1cc(S(N)(=O)=O)ccc1OC` (configuration not stated) here?
Answer: Its parasite load remaining is 39.8% (inactive) and 78.3% (inactive).

Question: What about the viability of the same compound?
Answer: Its viability is 52.6% and 93.4%.

Question: For `NC1(C(=O)O)CCCC1`, which viability is on record?
Answer: Its viability is 69.9%.

Question: And the parasite load remaining?
Answer: The parasite load remaining was 96.4% (inactive).

Question: Which results are given for `COC1=CC(=O)C=C(OC)C1=O`?
Answer: parasite load remaining: 122% (inactive); viability: 94.3%

Question: Which results are given for `CCOC(=O)[C@H](CCc1ccccc1)N[C@H](C)C(=O)N1C2CCCCC2C[C@H]1C(=O)O` (some centres not stated)?
Answer: parasite load remaining: 125% (inactive); viability: 94.3%

Question: For `C=NC(C(=O)NC1C(=O)N2C1SC(C)(C)C2C(=O)O)c1ccccc1` (configuration not stated), which parasite load remaining is on record?
Answer: Its parasite load remaining is 130% (inactive).

Question: What about the viability of the same compound?
Answer: The viability was 74.4%.

Question: For `COc1cc(OC)c2ccc(=O)oc2c1`, which parasite load remaining is on record?
Answer: The parasite load remaining was 128% (inactive).

Question: And the viability?
Answer: Its viability is 69.7%.

Question: With `O=C(O)c1cc(=O)c2cccc(O)c2[nH]1` as the compound, how does the viability read?
Answer: Its viability is 71.4%.

Question: What about the parasite load remaining of the same compound?
Answer: The parasite load remaining was 174% (inactive).

Question: With `O=C(O)c1cc2ccccc2[nH]1` as the compound, how does the viability read?
Answer: The viability was 75.3%.

Question: What about the parasite load remaining of the same compound?
Answer: The parasite load remaining was 53.6% (inactive).

Question: Which parasite load remaining does the source give for `NC1=NCCN1CC(=O)O` here?
Answer: The parasite load remaining was 89.9% (inactive).

Question: And the viability?
Answer: Its viability is 69.9%.

Question: What does the source list for `C[C@@]12C(=O)OC(=O)[C@]1(C)[C@H]1CC[C@@H]2O1`?
Answer: viability: 9.1%; parasite load remaining: -0.2% (inactive)

Question: Which parasite load remaining does the source give for `O=C(/C=C/c1ccccc1)c1ccc(O[C@@H]2O[C@H](CO)[C@@H](O)[C@H](O)[C@H]2O)cc1O` here?
Answer: The parasite load remaining was 121% (inactive).

Question: What about the viability of the same compound?
Answer: Its viability is 96.4%.

Question: Which parasite load remaining does the source give for `CC(=O)N[C@@H]1[C@@H](O)[C@H](O)[C@@H](CO)O[C@H]1O` here?
Answer: Its parasite load remaining is 72.2% (inactive).

Question: What about the viability of the same compound?
Answer: The viability was 78.3%.
